This is a sample that favours compounds with a hit; in the whole collection about 0.99% have one here.
BLM inh-1: qHTS Assay for Inhibitors of Bloom's syndrome helicase (BLM); RecQ-like DNA helicase BLM (Homo sapiens), P54132; recombinant BLM DNA unwinding, fluorescence dequenching; Potency, µM (titrated, usually from 56.1 µM), hits mostly inhibitors; 350,000 tested, 0.2% active; note: nearly all actives have a fitted effect of over 35% in size
FEN1 inh-1: qHTS Assay for the Inhibitors of Human Flap endonuclease 1 (FEN1). P39748. Recombinant FEN1 flap cleavage, fluorescence, 15 min. Potency, µM (series often up to 114 µM), actives largely listed as inhibitors. 390,000 tested, 0.35% active; note: nearly all actives have a fitted effect of over 65% in size
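Quantitative HTS format: each compound was titrated, incubated with 10 nM nuclease for 15 min at room temperature, then challenged with flap substrate at 50 nM final. Signal change over 15 min gave concentration–effect curves.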
WRN inhibitor: qHTS for Inhibitors of WRN Helicase. Bifunctional 3'-5' exonuclease/ATP-dependent helicase WRN (Homo sapiens), Q14191. WRN helicase unwinding, fluorescent forked duplex, kinetic. Potency, µM (highest dose often 114 µM), actives largely listed as inhibitors. 360,000 tested, 0.46% active; note: nearly all actives have a fitted effect of over 55% in size
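WRN at 20 nM final was preincubated with compound for 15 min at room temperature; reaction started with 100 nM forked duplex oligonucleotide carrying fluorophore and quencher plus 2 mM ATP (final). Unwinding followed kinetically by red fluorescence (ex 525/em 598 nm).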
L3MBTL1 inh-1: qHTS Assay for the Inhibitors of L3MBTL1 | Lethal(3)malignant brain tumor-like protein 1 (Homo sapiens), Q9Y468 | AID 485360, 2010 | 230,000 tested, 0.66% active | Potency, µM (titrated, usually from 57.1 µM), hits mostly inhibitors | AlphaScreen L3MBTL1–H3K9me1 peptide binding; note: nearly all actives have a fitted effect of over 60% in size
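AlphaScreen proximity signal between nickel-chelate acceptor and streptavidin donor beads (final 10 ug/mL) reports binding of 50 nM L3MBTL1 to 75 nM biotin-H3 K9me1 peptide; complex incubated with compounds 30 min at room temperature; cefsulodin titration as control.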
RECQ1 inh-1: qHTS Assay for Inhibitors of RecQ-Like Dna Helicase 1 (RECQ1); 240,000 tested, 0.54% active; ATP-dependent DNA helicase Q1 (Homo sapiens), P46063; Potency, µM (titrated, usually from 57.3 µM), most hits filed as inhibitors; RECQ1 DNA unwinding, red fluorescence kinetic read; note: nearly all actives have a fitted effect of over 30% in size
Target sequence (P46063 whole entry, looked up): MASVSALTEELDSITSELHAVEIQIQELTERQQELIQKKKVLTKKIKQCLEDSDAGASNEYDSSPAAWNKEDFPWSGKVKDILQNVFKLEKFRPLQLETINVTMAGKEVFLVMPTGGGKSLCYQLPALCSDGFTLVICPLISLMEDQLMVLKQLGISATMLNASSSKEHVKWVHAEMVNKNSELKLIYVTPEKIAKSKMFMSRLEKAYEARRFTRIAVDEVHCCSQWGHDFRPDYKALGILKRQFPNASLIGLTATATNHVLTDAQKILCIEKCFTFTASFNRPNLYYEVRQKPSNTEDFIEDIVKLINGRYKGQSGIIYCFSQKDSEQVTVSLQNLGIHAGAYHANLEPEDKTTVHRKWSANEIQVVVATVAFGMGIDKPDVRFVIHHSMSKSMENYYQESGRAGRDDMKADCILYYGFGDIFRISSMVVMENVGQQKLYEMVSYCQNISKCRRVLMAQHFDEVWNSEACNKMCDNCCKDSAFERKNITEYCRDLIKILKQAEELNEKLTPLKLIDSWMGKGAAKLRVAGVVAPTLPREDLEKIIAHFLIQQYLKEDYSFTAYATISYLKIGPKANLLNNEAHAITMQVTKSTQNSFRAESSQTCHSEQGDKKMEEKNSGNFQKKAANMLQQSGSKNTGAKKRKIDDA
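RECQ1T1 50 nM; forked duplex (20 bp + 30-nt ss tails) 200 nM, ATP 2 mM final; pH 8.0, 2 mM MgCl2, 2.5 ug/ml poly(dI-dC); 15 min compound preincubation; discontinuous kinetic read over 2 h at RT.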
BLM inh-2: qHTS Confirmation Assay for Inhibitors of Bloom's syndrome helicase (BLM); shares compounds with BLM inh-1; BLM DNA unwinding, fluorescence quenching, biochemical; Potency, µM, most hits filed as inhibitors; 220 tested, 40% active;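 note: strand separation dequenches TAMRA so unwinding raises red fluorescence; series mostly up to about 69 µM; nearly all actives have a fitted effect of over 45% in size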
RECQ1 conf: Confirmation qHTS Assay for Inhibitors of RecQ-Like Dna Helicase 1 (RECQ1). shares compounds with RECQ1 inh-1. RECQ1 helicase DNA unwinding, fluorescence. Potency, µM (series often up to 229 µM), hits mostly inhibitors. 610 tested, 28% active. AID 2708, 2010; note: nearly all actives have a fitted effect of over 45% in size
ADP FP counter: Counterscreen for RECQ1 Inhibitors: ADP Fluorescence Polarization Displacement Assay | ADP fluorescence polarization displacement counterscreen | shares compounds with RECQ1 inh-1 | Potency, µM (doses to about 228 µM), hits mostly inhibitors | 530 tested, 27% active; note: nearly all actives have a fitted effect of over 45% in size
RECQ1 inh-2: Confirmation qHTS Assay for Inhibitors of RecQ-Like Dna Helicase 1 (RECQ1) - Round 2 Cherry Picks | shares compounds with RECQ1 inh-1 | recombinant RECQ1 DNA unwinding, red fluorescence | Potency, µM (titrated, usually from 119 µM), most hits filed as inhibitors | 1,100 tested, 15% active | AID 504841, 2011; note: nearly all actives have a fitted effect of over 50% in size
L3MBTL1 inh-2: qHTS Assay for the Inhibitors of L3MBTL1: Hit Validation; L3MBTL1 methyl-lysine binding inhibition, biochemical qHTS; shares compounds with L3MBTL1 inh-1; 500 tested, 91% active; Potency, µM, hits mostly inhibitors; note: nearly all actives have a fitted effect of over 70% in size
L3MBTL1 ctr: qHTS Assay for the Inhibitors of L3MBTL1: Hit Validationin AlphaScreen Counterscreen; shares compounds with L3MBTL1 inh-1; AlphaScreen counterscreen, signal inhibition; Potency, µM (doses to about 57.1 µM), usual class: inhibitors; 500 tested, under 10 active; AID 602224, 2012
FEN1 inh-2: qHTS Assay for the Inhibitors of FEN1: Confirmatory Assay for Cherry-picked Compounds; shares compounds with FEN1 inh-1; FEN1 flap cleavage, TAMRA/BHQ2 fluorogenic DNA substrate; Potency, µM, most hits filed as inhibitors; 880 tested, 79% active; AID 720498, 2013; note: nearly all actives have a fitted effect of over 60% in size
Numbers stand for hits. Calls come from the whole dose curve; as a rule, active = well fitted curve in the direction sought with a large enough effect; inconclusive = small, poorly fitted or top-dose-only effect, or another doubt; inactive = no such curve, though single readings can be large; an effect the other way counts as inactive or inconclusive.

Cc1[nH]ccc(=O)c1OCc1ccccc1 was read as BLM inh-1 inactive, FEN1 inh-1 inactive, WRN inhibitor inactive, L3MBTL1 inh-1 inactive and RECQ1 inh-1 inactive.
For CSc1nc(NCCOCCO)c2sc3nc(-c4ccco4)c4c(c3c2n1)CCC4 the results were BLM inh-1 25µM, FEN1 inh-1 inactive, WRN inhibitor inactive, L3MBTL1 inh-1 5.6µM, RECQ1 inh-1 25µM, BLM inh-2 inconclusive, RECQ1 inh-2 inconclusive, L3MBTL1 inh-2 2.7 and L3MBTL1 ctr inactive.
For COCCn1c(=NC(=O)c2ccc(S(=O)(=O)N3CCc4ccccc4C3)cc2)sc2cc(S(N)(=O)=O)ccc21 the results were BLM inh-1 inactive, FEN1 inh-1 inactive, WRN inhibitor inactive, L3MBTL1 inh-1 inactive and RECQ1 inh-1 inactive.
For NNC(=O)c1ccc(CSc2cccc3cccnc23)cc1 the results were BLM inh-1 inactive, FEN1 inh-1 inactive, WRN inhibitor inactive, L3MBTL1 inh-1 inactive and RECQ1 inh-1 inactive.
Cc1ccc(/C=c2\sc3nc(-c4ccco4)nn3c2=O)o1 was read as BLM inh-1 25µM, FEN1 inh-1 inconclusive, WRN inhibitor 56µM, L3MBTL1 inh-1 7.9µM, RECQ1 inh-1 inactive, BLM inh-2 inactive, L3MBTL1 inh-2 17 and L3MBTL1 ctr inactive.
COc1ccc(CC2(c3ccccc3)NC(=O)NC2=O)cc1 (centres undefined) was read as FEN1 inh-1 inactive and WRN inhibitor inactive.
Fc1cc(F)c2nc(Nc3nc4cc5c(cc4s3)OCO5)sc2c1 was read as BLM inh-1 10µM, FEN1 inh-1 inconclusive, WRN inhibitor 28µM, L3MBTL1 inh-1 inactive, RECQ1 inh-1 inconclusive, BLM inh-2 inconclusive and FEN1 inh-2 43.
`CCCN(C(=O)c1cc2c(s1)CCC2)c1c(N)n(Cc2ccccc2)c(=O)[nH]c1=O` gave BLM inh-1 14µM, FEN1 inh-1 inactive, WRN inhibitor inactive, L3MBTL1 inh-1 18µM, RECQ1 inh-1 22µM, BLM inh-2 inconclusive, RECQ1 conf 40µM, ADP FP counter inactive, RECQ1 inh-2 inactive, L3MBTL1 inh-2 5.3 and L3MBTL1 ctr inactive.
COc1ccc(N2Cc3cccc(C(=O)N4CCN(C(=O)c5ccco5)CC4)c3C2=O)cc1 was read as BLM inh-1 18µM, FEN1 inh-1 inactive, WRN inhibitor 50µM, L3MBTL1 inh-1 28µM, RECQ1 inh-1 10µM, BLM inh-2 23µM, RECQ1 conf 40µM, ADP FP counter inconclusive, RECQ1 inh-2 16µM, L3MBTL1 inh-2 2.7 and L3MBTL1 ctr inactive.
For Cc1ccc(-n2cccc2/C=C2\C(=N)N3N=C(c4ccco4)SC3=NC2=O)cc1 the results were BLM inh-1 20µM, FEN1 inh-1 22µM, WRN inhibitor inconclusive, L3MBTL1 inh-1 inconclusive, RECQ1 inh-1 inconclusive, BLM inh-2 29µM, RECQ1 inh-2 inconclusive and FEN1 inh-2 43.
For O=C(c1ccc2c(c1)C(=O)N(CCCO)C2=O)c1ccc2c(c1)C(=O)N(CCCO)C2=O the results were BLM inh-1 inactive, FEN1 inh-1 inactive, WRN inhibitor inactive and RECQ1 inh-1 inactive.
Screening COc1cc(Cl)c(C)cc1NC(=O)CSc1ncc(S(=O)(=O)c2ccc(C(C)(C)C)cc2)c(=O)[nH]1 returned BLM inh-1 16µM, FEN1 inh-1 inconclusive, BLM inh-2 23µM and FEN1 inh-2 48.
Screening O=C(CN(Cc1cccs1)S(=O)(=O)c1ccc(S(=O)(=O)NC2CCCCC2)cc1)Nc1ccccc1 returned BLM inh-1 inactive, FEN1 inh-1 inactive, WRN inhibitor inconclusive, L3MBTL1 inh-1 inactive and RECQ1 inh-1 inactive.
Screening Cc1ccc(-c2nn3c(C)nnc3s2)cc1NC(=O)c1ccc(-c2cccc(Cl)c2)o1 returned BLM inh-1 inactive, FEN1 inh-1 inconclusive, WRN inhibitor 50µM, L3MBTL1 inh-1 22µM, RECQ1 inh-1 13µM, BLM inh-2 inactive, ADP FP counter inactive, RECQ1 inh-2 inconclusive, L3MBTL1 inh-2 7.5 and L3MBTL1 ctr inactive.
C#Cc1ccc(NC(=O)C2(C)CCN2C(=O)c2ccccc2CCc2ccccc2)cc1 (centres undefined) was read as WRN inhibitor inactive.
